From PubChem BioAssay (EPA / NIEHS)
Calls of active or inactive are those of the source. Rule for the calls: active = hit-call score of the fitted dose curve at least 0.9, where 1 is the maximum; inactive = score below 0.9.

Experiment: ATG_GATA_CIS: Attagene CIS-FACTORIAL HepG2 Assay for human GATA Binding Protein (AID 2282944)
Settings: HepG2 GATA cis-element reporter, Attagene multiplex mRNA; actives raise or lower the signal
Outline: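 Transient MRTU transfection, HepG2, 24 h compound exposure. Total RNA → oligo(dT) RT → PCR → 6-FAM primer extension → HpaI cut → CE. Bidirectional fit vs DMSO.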
With `CC(C)=CCOC(=O)c1ccccc1` the outcome was “inactive”. For `CC(C)(C)NC(=O)[C@@H]1CN(Cc2cccnc2)CCN1C[C@@H](O)C[C@@H](Cc1ccccc1)C(=O)N[C@H]1c2ccccc2C[C@H]1O`, the outcome was “inactive”. For `Oc1cccc2ccccc12`, the outcome was “inactive”. For `C=CN1CCCCCC1=O`, the outcome was “inactive”. In the case of `Oc1ccc(Oc2ccccc2)cc1`, the outcome is reported as “inactive”. With `CC(=O)CCc1ccccc1` the outcome was “inactive”. In the case of `CNC[C@H](O)[C@@H](O)[C@H](O)[C@H](O)CO`, the outcome is reported as “inactive”. With `CN(C)c1ccc(C(c2ccccc2)c2ccc(N(C)C)cc2)cc1` the outcome was “inactive”. In the case of `c1ccc2c(c1)Oc1ccccc1S2`, the outcome is reported as “inactive”. For `CCCCCC[C@@H](O)C/C=C\CCCCCCCC(=O)O`, the AC50 was 165 µM (active). In the case of `CC[N+](CC)(CC(=O)Nc1c(C)cccc1C)Cc1ccccc1` (tested in a mixture with another compound), the outcome is reported as “inactive”.
